TRPV1 PAM – HTS Assay for Compounds that Act as Potentiators of the Vanilloid Receptor 1. 0.02% of 320,000 active. TRPV1-expressing cells, Fluo-8 calcium influx, capsaicin EC20 potentiation. Transient receptor potential cation channel subfamily V member 1 (Homo sapiens), Q8NER1. potentiation, % at 8.33 µM; in the data active means potentiation above about 80%; inconclusive means between about 30% and that limit
Target sequence (Q8NER1 whole entry, looked up): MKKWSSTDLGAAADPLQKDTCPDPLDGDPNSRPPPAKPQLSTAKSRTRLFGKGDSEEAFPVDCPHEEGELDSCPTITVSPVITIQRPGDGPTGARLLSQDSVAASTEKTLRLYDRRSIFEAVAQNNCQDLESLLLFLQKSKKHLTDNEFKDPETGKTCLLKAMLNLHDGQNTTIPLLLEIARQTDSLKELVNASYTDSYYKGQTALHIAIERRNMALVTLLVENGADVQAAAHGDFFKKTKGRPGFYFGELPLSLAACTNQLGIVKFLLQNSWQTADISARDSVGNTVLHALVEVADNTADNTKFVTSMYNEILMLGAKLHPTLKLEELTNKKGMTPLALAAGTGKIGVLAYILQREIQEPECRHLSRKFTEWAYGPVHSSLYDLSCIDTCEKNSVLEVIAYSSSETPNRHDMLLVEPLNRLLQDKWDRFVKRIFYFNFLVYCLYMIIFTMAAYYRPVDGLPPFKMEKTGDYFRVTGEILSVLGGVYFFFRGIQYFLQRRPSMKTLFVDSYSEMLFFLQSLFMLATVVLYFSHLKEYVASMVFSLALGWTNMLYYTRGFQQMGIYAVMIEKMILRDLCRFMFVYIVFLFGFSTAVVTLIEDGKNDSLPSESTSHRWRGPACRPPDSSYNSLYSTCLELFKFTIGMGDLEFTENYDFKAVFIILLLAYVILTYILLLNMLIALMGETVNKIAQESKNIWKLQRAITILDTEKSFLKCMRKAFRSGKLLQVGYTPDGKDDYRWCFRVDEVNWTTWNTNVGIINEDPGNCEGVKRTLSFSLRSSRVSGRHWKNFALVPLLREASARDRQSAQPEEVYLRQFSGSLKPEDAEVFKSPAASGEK
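Cells expressing TRPV1 were dye-loaded with Fluo-8 and read kinetically: 10 s baseline, 3 min after compound (agonist portion), then 2 min after EC20 capsaicin (allosteric enhancer portion). Calcium-bound dye fluorescence at 480/520 nm.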
KCNH2 WT inh – qHTS for Inhibitors of KCHN2 3.1: Wildtype qHTS; U2OS, BacMam KCNH2, thallium flux FluxOr; active compounds read low; activity change, % at 1.84 µM; 0.37% of 340,000 active; AID 720551, 2013;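 active means maximum activity change below -70%; inconclusive means maximum activity change between -70% and -50%; inactive means maximum activity change above -50%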
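U2OS cells were transduced with wild-type KCNH2 virus (2.03 x 10^8 / mL) for 4 h at room temperature, then cultured overnight at 37 C. Thallium flux was read with FluxOr dye. Rate constants were normalized to DMSO controls.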
TRPML1 blocker – qHTS for Inhibitors of the Human Mucolipin Transient Receptor Potential 1 (TRPML1); 0.02% of 390,000 active; Mucolipin-1 (Homo sapiens), Q9GZU1; AID 624415, 2012; TRPML1-inducible cells, Ca2+ dye fluorescence, FDSS; active compounds read low; inhibition of EC80 agonist-evoked calcium signal; activity change, negative = inhibition, % (concentration not given with the values); in the data active means activity change below about -50%; inconclusive means between about -30% and that limit;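 further: stimulus is agonist 54-4 at its EC80 concentration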
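Calcium fluorescence in TRPML1-DL cells induced overnight with Tet: a 110 s read after compound pin addition, then a 110 s antagonist read after challenge with 54-4 at 4 uM final (EC80).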
TRPV1 agonist – HTS Assay for Compounds that Act as Agonists of the Vanilloid Receptor 1; Transient receptor potential cation channel subfamily V member 1 (Homo sapiens), Q8NER1; TRPV1-expressing cells, Fluo-8 calcium influx, agonist mode; activation, % at 8.33 µM; 0.19% of 320,000 active; AID 540275, 2011; in the data active means activation above about 80%; inconclusive means between about 30% and that limit
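Fluo-8 calcium influx in TRPV1-expressing cells, kinetic read (ex 480/em 520 nm). Compound added and read 3 min for agonist activity, followed by capsaicin at EC20 final and 2 min further read for enhancement.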
KCNH2 3.1 inh – qHTS for Inhibitors of KCHN2 3.1: Mutant qHTS | 0.95% of 340,000 active | activity change, % (tested at about 1.8 µM) | AID 720553, 2013 | Potassium voltage-gated channel subfamily H member 2, brain isoform KCNH2 3.1 (human) | U2OS KCNH2 3.1, thallium flux FluxOr; active compounds read low;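 active means maximum activity change below -70%; inconclusive means maximum activity change from -70% to -50%; inactive means maximum activity change above -50%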;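 further: thallium influx rate constant from kinetic fluorescence after stimulation buffer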
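Thallium flux via FluxOr fluorescence (Red40 quencher, 45 min loading) in U2OS cells virally expressing the KCNH2 3.1 isoform (1.77 x 10^8 /mL virus, overnight at 37 C). Rate constants from 2-min kinetic reads post-stimulation, normalised to positive and negative controls.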
TRPML1 ag – qHTS for Agonists of the Human Mucolipin Transient Receptor Potential 1 (TRPML1); Mucolipin-1 (Homo sapiens), Q9GZU1; TRPML1-expressing cells, Ca2+ dye fluorescence, FDSS; activation, % (concentration not given with the values); 0.12% of 410,000 active; in the data active means activation above about 50%; inconclusive means mostly about 30% to 49%
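Kinetic FDSS Ca2+ read in Tet-induced TRPML1-DL cells (ABD Ca8 dye plus quencher, 45-90 min RT loading): baseline, then compound, then 110 s agonist window; EC80 agonist 54-4 at 4uM final added afterwards for a 110 s antagonist window.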
Hits are given with their value; . = inactive; ? = inconclusive; / = no result shown. Only some compounds are listed: those with a hit (about 1.3% of all), similar ones and a draw of the others.

SMILES	TRPV1 PAM	KCNH2 WT inh	TRPML1 blocker	TRPV1 agonist	KCNH2 3.1 inh	TRPML1 ag
CN1CCc2c(sc3c2c(=O)n(-c2ccccc2)c2nnc(SCc4ccc(Cl)cc4)n32)C1	.	-186	.	.	.	.
CC(C)NC(=S)N(C)C1(c2ccccc2Cl)CCCCC1=O (configuration not stated)	.	.	.	.	-93.2	.
Cc1cc2c(n1-c1ccc(C(=O)NCC(C)c3ccccc3)cc1)CCCC2 (configuration not stated)	/	/	.	/	/	.
O=[N+]([O-])c1cc(-c2nc(-c3ccccc3)no2)ccc1NC1CCCCC1	/	/	.	/	/	.
COc1ccccc1-n1c(=O)n(C)c2c(C(N)=O)nc(-c3cc(OC)c(OC)c(OC)c3)nc21	/	/	.	/	/	.
O=C(Nc1ccc(N=Nc2ccccc2)cc1)c1ccccc1Cl	.	.	.	.	-98	.
COc1cccc(-c2ccc(NC(=O)C3CCCN(Cc4ccccn4)C3)cc2)c1 (configuration not stated)	/	.	.	/	.	.
COc1ccc(CN2C(=O)C(C)N(C(=O)c3c(F)cccc3F)c3ccccc32)cc1 (configuration not stated)	.	.	.	?	.	.
Cc1nn(CC(=O)NCc2ccc(N(C)C)cc2)c(=O)c2nn(-c3ccccc3)c(C)c12	/	/	.	/	/	.
Cc1ccc(C)c2c1NC(C(=O)O)C1CC=CC21 (configuration not stated)	/	/	/	/	/	.
CCOC(=O)CNC(=O)c1cc(-c2ccccn2)nc2c(C)c(Cl)ccc12	.	.	.	.	-168	.
CCN1CCC(n2nccc2NC(=O)c2ccccc2Cl)CC1	/	.	.	/	.	.
O=C(/C=C/c1ccc(Cl)cc1)NCc1ccncc1	.	.	.	82	.	.
COc1ccc2cc(-c3nc4ccc(C(=O)O)cc4[nH]3)c(=O)oc2c1	/	/	.	/	/	.
Cc1ccc([C@@H]2CC(=O)[C@@H]3CN(S(=O)(=O)c4ccc(C)cc4)[C@H](c4cccc5ccccc45)C[C@@H]3N2S(=O)(=O)c2ccc(Cl)cc2)cc1	/	.	.	/	.	.
N#Cc1cc([N+](=O)[O-])ccc1Oc1cccc(/C=N/NC(=O)c2cccc(Cl)c2)c1	.	-77.0	.	.	?	.
Cc1ccc(CN2CCOCCS2(=O)=O)cc1	/	/	/	/	/	.
O=C(CNC(=O)/C(=C\c1ccc(Br)cc1)NC(=O)c1ccccc1)OCc1ccccc1	.	.	.	.	.	.
CCn1c(SCC(=O)Nc2ccc(N3CCOCC3)cc2)nnc1-c1ccncc1	.	.	.	.	-75.7	.
CCC(C)N(C(=O)CCC(=O)Nc1cc(C)on1)C(C(=O)NC(C)(C)C)c1ccccc1Cl (configuration not stated)	.	.	.	.	.	.
CC(C)(C)n1nnnc1C(c1ccccc1)N1CCN(c2c(Cl)cncc2Cl)CC1 (configuration not stated)	/	/	/	/	/	52.0
Cc1sc2nc(COC(=O)c3cccc(S(=O)(=O)N(C)c4ccccc4)c3)[nH]c(=O)c2c1C	.	.	.	.	.	.
CN(C)CCNC(=O)c1ccc(-n2c(-c3ccccc3)cc3c2CCCC3)cc1	/	/	.	/	/	.
Cc1ccc(Nc2nc(N)nc(CN3CCN(C(=O)c4ccco4)CC3)n2)cc1Cl	.	.	.	.	-93.8	.
CC(C)(C)n1nnnc1C(c1ccccc1F)N(Cc1ccco1)CC1CCCO1 (configuration not stated)	.	.	.	?	.	66
SMILES	TRPV1 PAM	KCNH2 WT inh	TRPML1 blocker	TRPV1 agonist	KCNH2 3.1 inh	TRPML1 ag
C=CCn1c(Cc2csc(N)n2)nnc1SCC(=O)OCC	?	.	.	.	-95	.
COc1ccc(C)cc1N(C(=O)COc1ccccc1)c1nc2ccccc2s1	?	?	.	.	-74.0	.
COc1cc(/C=C2/SC(=S)N(Cc3ccccc3)C2=O)cc(Cl)c1O	.	.	.	?	.	64.7
CO[C@H]1/C=C\O[C@@]2(C)Oc3c(C)c(O)c4c(O)c(c(C=NN5CCN(C6CCCC6)CC5)c(O)c4c3C2=O)NC(=O)C(C)=CC=C[C@H](C)[C@H](O)[C@@H](C)[C@@H](O)[C@@H](C)[C@H](OC(C)=O)[C@H]1C	/	/	/	/	/	.
C1=C(c2ccc(-c3ccccc3)cc2)Nc2ncnn2C1c1ccco1 (configuration not stated)	.	.	.	.	.	69.2
Cc1cc(C)c(C(=O)N2CCCC(Nc3ccc(C)c(C)c3)C2)o1 (configuration not stated)	.	.	.	96.8	.	.
COc1cccc(CN(CC2CCCO2)S(=O)(=O)c2ccc(S(=O)(=O)N(C)C)cc2)c1 (configuration not stated)	.	.	.	.	.	87
O=C(CCC(=O)N1CCCC(Nc2ccccc2)C1)c1ccc(F)cc1 (configuration not stated)	.	.	.	86.5	.	.
Cc1[nH]c2ccccc2c1C(=O)C(=O)NC1CC1	.	.	.	82	.	.
Cc1c(CCC(=O)NCCCn2ccnc2)c(=O)oc2c(C)c3oc4c(c3cc12)CCCC4	.	-150.1	/	?	-159.1	/
COc1ccc(N=Nc2nc3ccc(Br)cc3n2C)cc1	.	.	.	.	.	53.6
COc1cc2nc(N(CCCN(C)C)C(=O)c3ccc(C(=O)c4ccccc4)cc3)sc2cc1OC	.	.	.	.	.	.
CC(C)(C)n1ncc2c(=O)n(Cc3ccc(Cl)cc3F)cnc21	/	/	.	/	/	.
COc1ccccc1NC(=O)CN1CCN(CC(=O)Nc2ccc(OCc3ccccc3)cc2)CC1	.	.	.	.	-78.7	.
CCC(C(=O)Nc1ccc(C(C)=O)cc1)n1c(C)c2cnn(-c3ccccc3)c(=O)c2c1C (configuration not stated)	/	/	.	/	/	.
O=C(NCCCc1ccccc1)C(=O)NCC1OCCN1S(=O)(=O)c1cc(F)ccc1F (configuration not stated)	/	.	.	/	.	.
CCCn1c(N2CCN(Cc3ccc(Cl)cc3)CC2)nc2ccccc21	.	.	.	.	-79	.
CC(C)Cn1cc(NC(=O)NCc2cccc(Cl)c2)c2ccccc2c1=O	/	/	.	/	/	.
CC1(C)CCC(=O)N2CC[C@H]3C[C@H](OC(=O)Nc4ccccc4)C[C@@H]1[C@H]32	.	.	.	?	.	.
Cn1cc(CNCCCn2ncc3ccccc32)c(-c2ccccc2F)n1	.	.	.	.	-96.8	.
O=C1c2ccccc2CN1CCSC(=S)N1CCSCC1	.	/	/	90.4	/	/
CC(C)(C)OC(=O)N1CCC(c2c(C(=O)N3CCN(C4CCCCC4)CC3)cnn2-c2ccc(F)cc2)CC1	.	.	.	.	.	.
CCNC(=S)N1CCC(C(=O)c2ccc(Cl)cc2)CC1	.	.	.	80.6	.	.
